Among the data in PubChem BioAssay (NCI) are growth values, retold here.

Some test systems named below: SR leukemia; RPMI-8226 leukemia; OVCAR-8 ovarian; OVCAR-5 ovarian; OVCAR-4 ovarian; SK-OV-3 ovarian; IGROV1 ovarian; OVCAR-3 ovarian; HS 578T breast; NCI/ADR-RES ovarian.
Test in all cases: NCI-60 one-dose screen, 48 h (100 = growth as untreated, 0 = no growth, -100 = all killed)
Common to all, as to details: 10 µM unless noted

About 83,000 compounds went through this panel and 20% of them were active in at least one assay; those are over-represented in the sample as a whole.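 Cell lines were cultured in 96-well plates, exposed to a single compound concentration, and assessed for percent growth 48 hours later.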 Values without a mark were called inactive. Calls of active or inactive are those of the source. The calls were made as follows: active = growth percent below 10; inactive = the rest.

As for `NC(=O)c1cccc([C@@H]2O[C@H](CO)[C@@H](O)[C@H]2O)c1`, the growth was 84% with SR leukemia; -25.7% (active) in the experiment with RPMI-8226 leukemia; 9.76% (active) in the experiment with OVCAR-8 ovarian; 102% with OVCAR-5 ovarian; -20.6% (active) with OVCAR-4 ovarian; 28.7% with SK-OV-3 ovarian. Besides, the growth with IGROV1 ovarian is 110%; in the experiment with OVCAR-3 ovarian, 70.6%; in the experiment on HS 578T breast it was 5.46% (active); in the experiment on NCI/ADR-RES ovarian, 23.8%.
In the case of `CN(C)c1ccc(-c2ccc3c(c2)c(-c2ccccc2)nc(=O)n3C)cn1`, the growth in the experiment on SR leukemia was 16.7%; in the experiment with RPMI-8226 leukemia, 2.69% (active); in the experiment with OVCAR-8 ovarian it was 54%; in the experiment on OVCAR-5 ovarian, 53.2%; in the experiment with OVCAR-4 ovarian, 74.6%; in the experiment with SK-OV-3 ovarian it was 38.6%. For the same compound, the growth with IGROV1 ovarian is 49.1%; with OVCAR-3 ovarian, 13.1%; in the experiment on HS 578T breast, 41.2%; with NCI/ADR-RES ovarian it was 27.2%.
Turning to `CCN1C(=O)N(CC)C2C1NN=c1s/c(=C\c3ccc[nH]3)c(=O)n12` (stereo not given), the growth in the experiment with SR leukemia was 16.3%; in the experiment with RPMI-8226 leukemia it was 15.5%; in the experiment with OVCAR-8 ovarian, 11.2%; with OVCAR-5 ovarian, 22.2%; in the experiment with OVCAR-4 ovarian, 50.6%; with SK-OV-3 ovarian, 27.1%. The growth with IGROV1 ovarian was 28.8%; with OVCAR-3 ovarian, -25.3% (active); with HS 578T breast, 7.95% (active); with NCI/ADR-RES ovarian, 8.11% (active).
With `CC1=C(C(=O)Nc2nc(-c3ccc(Cl)cc3)cs2)[C@H](c2ccc(O)cc2)NC(=O)N1`, the growth is 113% in the experiment on SR leukemia; 109% with RPMI-8226 leukemia; 105% with OVCAR-8 ovarian; 106% in the experiment with OVCAR-5 ovarian; 98.6% with OVCAR-4 ovarian; 111% with SK-OV-3 ovarian. Also, the growth in the experiment with IGROV1 ovarian was 97.8%; with OVCAR-3 ovarian, 95.8%; in the experiment on HS 578T breast it was 106%; in the experiment with NCI/ADR-RES ovarian it was 101%.
Consider `CN(C)CCCC1(c2ccc(F)cc2)OCc2cc(-c3ccc4cc[nH]c4c3)ccc21` (stereo not given), for which the growth in the experiment with SR leukemia was -2.82% (active); with RPMI-8226 leukemia, 36.7%; with OVCAR-8 ovarian, 57.9%; with OVCAR-5 ovarian, 84.4%; in the experiment on OVCAR-4 ovarian it was 44.4%; in the experiment on SK-OV-3 ovarian, 90.2%. The growth in the experiment with IGROV1 ovarian is 23%; in the experiment with OVCAR-3 ovarian it was 45.6%; in the experiment on HS 578T breast, 54.6%; in the experiment on NCI/ADR-RES ovarian it was 56.8%.
In the case of `C[C@H](CCCC(=O)NCC#CCN1CCN(C)CC1)[C@H]1CC[C@H]2[C@@H]3CC[C@@H]4CC(=O)CC[C@]4(C)[C@H]3CC[C@]12C`, the growth in the experiment on SR leukemia is 48.3%; in the experiment on RPMI-8226 leukemia, 86.7%; with OVCAR-8 ovarian, 94.6%; in the experiment with OVCAR-5 ovarian it was 93.3%; in the experiment on OVCAR-4 ovarian, 98.4%; in the experiment on SK-OV-3 ovarian, 81.6%. The growth in the experiment on IGROV1 ovarian is 92.2%; in the experiment with OVCAR-3 ovarian, 91.5%; in the experiment with HS 578T breast it was 81.8%; in the experiment with NCI/ADR-RES ovarian it was 93.5%.
With `CC(=O)Oc1ccc(OC(C)=O)c2ccccc12`, the growth in the experiment with SR leukemia was 56.8%; in the experiment with RPMI-8226 leukemia it was 6.57% (active); with OVCAR-8 ovarian it was 48.8%; in the experiment with OVCAR-5 ovarian, 98.4%; with OVCAR-4 ovarian, -96.4% (active); in the experiment with SK-OV-3 ovarian it was 102%. Also, the growth in the experiment with IGROV1 ovarian was 68.5%; in the experiment on OVCAR-3 ovarian, 59.7%; in the experiment with HS 578T breast, 109%; with NCI/ADR-RES ovarian it was 64.5%.
Turning to `O=C(c1c[nH]c2ccccc12)c1n[nH]c(=S)n1-c1cccc(Br)c1`, the growth was 76.8% in the experiment on SR leukemia; 84.1% with RPMI-8226 leukemia; 93.5% in the experiment on OVCAR-8 ovarian; 89.7% with OVCAR-5 ovarian; 87.1% with OVCAR-4 ovarian; 91.8% with SK-OV-3 ovarian. The growth with IGROV1 ovarian is 60.6%; in the experiment on OVCAR-3 ovarian, 86.4%; in the experiment on HS 578T breast, 93.8%; in the experiment on NCI/ADR-RES ovarian, 106%.
For `NC(=O)c1c(NC(=O)c2cccc(C(F)(F)F)c2)sc2c1CCC(=O)C2`, the growth with SR leukemia is -13.2% (active); with RPMI-8226 leukemia it was -22.5% (active); in the experiment with OVCAR-8 ovarian, 13.6%; in the experiment on OVCAR-5 ovarian it was 12.8%; in the experiment on OVCAR-4 ovarian, -92.2% (active); in the experiment on SK-OV-3 ovarian it was 1.42% (active). Further, the growth was -6.14% (active) with IGROV1 ovarian, -37.6% (active) with OVCAR-3 ovarian, 9.53% (active) in the experiment on HS 578T breast and -2.23% (active) with NCI/ADR-RES ovarian.
Take `c1nc2ccc(-c3cc4ccc5[nH]ncc5c4c4c3CCCC4)cc2[nH]1`: the growth in the experiment with SR leukemia was 8.69% (active); in the experiment with RPMI-8226 leukemia, 58.1%; in the experiment with OVCAR-8 ovarian, 78.5%; in the experiment on OVCAR-5 ovarian it was 69.3%; with OVCAR-4 ovarian, 88%; with SK-OV-3 ovarian it was 50.2%. Further, the growth in the experiment on IGROV1 ovarian is 36%; in the experiment on OVCAR-3 ovarian it was 89.5%; with HS 578T breast it was 65.2%; in the experiment with NCI/ADR-RES ovarian it was 110%.
In the case of `[2H]C([2H])([2H])Oc1ccc(F)cc1/C=C/C(=O)/C=C(/C=C/c1cc(F)ccc1OC([2H])([2H])[2H])OB(F)F`, the growth is 22.7% in the experiment with SR leukemia; 10.7% in the experiment with RPMI-8226 leukemia; 19.2% with OVCAR-8 ovarian; 107% with OVCAR-5 ovarian; 74.7% with OVCAR-4 ovarian; 107% with SK-OV-3 ovarian. The growth is 87.4% in the experiment on IGROV1 ovarian, 42.1% in the experiment on OVCAR-3 ovarian, 91.9% with HS 578T breast and 76.5% in the experiment with NCI/ADR-RES ovarian.
As for `O=S(=O)(Nc1cc(Sc2cccc3cccnc23)c(O)c2ccccc12)c1ccccc1`, the growth was 5.4% (active) in the experiment with SR leukemia; -4.98% (active) in the experiment with RPMI-8226 leukemia; 9.56% (active) in the experiment on OVCAR-8 ovarian; 47.1% in the experiment on OVCAR-5 ovarian; -100% (active) with OVCAR-4 ovarian; 52.1% with SK-OV-3 ovarian. Also, the growth in the experiment on IGROV1 ovarian is 10.4%; in the experiment with OVCAR-3 ovarian, -81.2% (active); with HS 578T breast, 40.3%; with NCI/ADR-RES ovarian it was 8.88% (active).
Regarding `Cn1cc(-c2csc(-c3c[nH]c4ccc(F)cc34)n2)c2ccnc(Cl)c21`, the growth in the experiment on SR leukemia was 44.4%; in the experiment on RPMI-8226 leukemia, 52.9%; in the experiment with OVCAR-8 ovarian, 80.5%; in the experiment on OVCAR-5 ovarian, 127%; with OVCAR-4 ovarian, 47.2%; with SK-OV-3 ovarian, 74.3%. The growth in the experiment on IGROV1 ovarian is 70.5%; in the experiment with OVCAR-3 ovarian it was 73.4%; with HS 578T breast, 74.3%; in the experiment with NCI/ADR-RES ovarian it was 71.4%.
